# Test results published in PubChem BioAssay AID1918 (Vanderbilt High Throughput Screening Facility, 2009).
# About 2,500 (1.9%) of roughly 130,000 compounds were called active. For the sample, actives were picked, then their nearest neighbours and some compounds at random. Values without a mark were called inactive.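 The calls were made as follows: active = signal ratio slope over the read window, or its plate-corrected B-score, at least 3 SD from the plate mean, either direction; inactive = the rest.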
# Target: ATP-sensitive inward rectifier potassium channel 1 (Homo sapiens) (UniProt P48048)
# Sequence (P48048 whole entry, looked up): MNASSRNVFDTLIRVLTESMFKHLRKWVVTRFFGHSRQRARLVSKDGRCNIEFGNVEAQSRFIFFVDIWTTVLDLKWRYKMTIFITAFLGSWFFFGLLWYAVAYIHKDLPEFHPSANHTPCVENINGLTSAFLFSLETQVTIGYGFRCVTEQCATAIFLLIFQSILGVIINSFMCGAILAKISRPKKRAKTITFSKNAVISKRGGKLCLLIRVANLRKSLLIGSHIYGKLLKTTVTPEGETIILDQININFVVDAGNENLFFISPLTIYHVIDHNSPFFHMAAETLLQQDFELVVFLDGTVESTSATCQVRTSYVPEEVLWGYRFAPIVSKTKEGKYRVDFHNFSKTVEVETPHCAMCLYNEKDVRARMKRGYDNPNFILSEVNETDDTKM
# Test: Kir1.1 channel activity modulation, library screen – cell-based, thallium flux, MLSMR library, primary screen (AID 1918);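 also: B-score of the F/F0 ratio slope over 7 to 12 s after thallium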
# Conditions: Tet-inducible ROMK, thallium flux fluorescence; at 10 µM; actives lie on both sides
row,SMILES,B-score
1,O=C1C(=O)N(c2ccccc2)c2ccccc21,3.08 (active)
2,CCN(CC)S(=O)(=O)c1ccc(NC(=O)c2cccnc2Cl)c(NC(=O)c2cccnc2Cl)c1,0.845
3,COc1ccccc1Cn1c(C)nnc1-c1cnn(C)c1N,0.26
4,COc1cccc(CN(C)CC(=O)NCc2ccccc2Cl)c1OC,-0.0981
5,Cc1nc(COc2cccc(Cl)c2)sc1C(=O)/C=C/N(C)C,-0.0177
6,COc1ccc(-c2nc(CN3CCN(c4ncccn4)CC3)c(C)o2)cc1C,-0.768
7,O=C(CN1CCCCC1)Nc1ccccc1Cl,1.02
8,CNC(=S)NNC(=O)c1cccn(Cc2ccccc2)c1=O,0.643
9,O=C(N/N=C/c1ccc([N+](=O)[O-])cc1)c1c[nH]c2ccccc12,-0.0103
10,Cc1cc(C)nc(Nc2cc([N+](=O)[O-])ccc2C)n1,-0.867
11,CN(C)c1ccc2c(=O)[nH][nH]c(=O)c2c1,0.291
12,COc1ccc(-c2[nH]ncc2CN(C)Cc2cccnc2)c(F)c1,0.572
13,O=S(=O)(Nc1ncccn1)c1ccc(NS(=O)(=O)c2cccc(Cl)c2Cl)cc1,0.305
14,COC(=O)N/N=C/c1cn(CCCOc2ccc(C)cc2)c2ccccc12,0.506
15,Cc1nc2ccccc2nc(=O)c1NNc1ccc([N+](=O)[O-])cc1,3.6 (active)
16,Cc1ccc([N+](=O)[O-])c(OCCCNCC(C)O)c1 (configuration not stated),-0.00821
17,Cc1ccc(C)c(-n2cc(CN3CCN(C(=O)c4ncn[nH]4)CC3)c(-c3ccccc3)n2)c1,-0.754
18,COCCN(CCOC)C(=S)Nc1ccccc1Cl,0.00438
19,CCn1cc(C(=O)NCc2ccc3c(c2)OCO3)c2cc(OC)c(OC)cc2c1=O,2.18
20,OCC1(Cc2ccccc2)CCN(Cc2cc3ccccc3o2)CC1,-2.42
21,COc1ccc(CN(C(=O)c2cccs2)c2nccs2)cc1OC,4.52 (active)
22,NS(=O)(=O)c1cccc(NC(=O)COC(=O)/C=C/c2ccco2)c1,1.2
23,Cc1nn(C)c(Oc2ccccc2)c1[N+](=O)[O-],0.573
24,CS(=O)(=O)N(Cc1ccccc1Cl)c1ccc(C(=O)NCc2cccnc2)cc1,-0.455
25,CCOC(=O)CSc1ccccn1,-0.519

row,SMILES,B-score
1,COCCNC(=O)/C(C#N)=C/c1cccc(OCc2ccccc2)c1,-2.75 (active)
2,O=c1[nH]c(N2CCN(Cc3ccc4c(c3)OCO4)CC2)nc2c1CCCC2,-1.42
3,CCN(CC)N=Nc1cccc(NC(C)=O)c1,0.863
4,COc1ccc(CC2(CO)CCN(Cc3cnn(C)c3)CC2)cc1,0.221
5,COc1ccc(CCNC(=O)CCCCn2c(=O)[nH]c3ccccc3c2=O)cc1OC,0.342
6,CC(C)CCN1CCN(C/C=C/c2ccco2)CC1CCO (configuration not stated),0.0943
7,O=C1c2ccccc2C(=O)N1c1ccccc1S(=O)C(F)(F)F (configuration not stated),-0.708
8,Cc1c(NC(=O)Nc2ccccc2)cccc1[N+](=O)[O-],1.03
9,Cn1c(CNc2nc(-c3ccccc3)cs2)nnc1SCC(=O)c1ccccc1,-4.43 (active)
10,COCCNC(=O)CCCn1c(=O)c2ccccc2n(Cc2cccc([N+](=O)[O-])c2)c1=O,-1.13
11,CCN(C(=O)CSc1nc2ccccc2n1CC)C1CCS(=O)(=O)C1 (configuration not stated),-1.63
12,O=C1CC(=O)Nc2cc(S(=O)(=O)N3CCN(c4cccc(C(F)(F)F)c4)CC3)ccc2N1,-0.0476
13,COc1ccc(C(CCNCc2ccccc2F)c2ccc(F)cc2)cc1 (configuration not stated),-2.56 (active)
14,Cc1noc(COc2ccccc2OCC(O)CNC(C)(C)C)n1 (configuration not stated),-0.0138
15,CCOC(=O)Cc1csc(SCC(=O)NC(C)C23CC4CC(CC(C4)C2)C3)n1 (configuration not stated),-3.3 (active)
16,Cc1cc(NC(=O)OC(C)C)ccc1-c1ccc(NC(=O)OC(C)C)cc1C,0.938
17,O=C(NNC(=S)NCc1ccco1)C(c1ccccc1)c1ccccc1,-0.0839
18,O=C(COc1ccccc1)Nc1ccc(N2CCN(C(=O)c3cccs3)CC2)cc1,-0.916
19,CC(C(=O)NC1CCCC1)N(c1ccc(Oc2ccccc2)cc1)S(C)(=O)=O (configuration not stated),-3.71 (active)
20,Cc1cccc2cc(C#N)c(N3CCCC3)nc12,-0.0822
21,CCNC(=O)CC1C(=O)N(c2ccc(OC)cc2)C(=S)N1CCc1ccncc1 (configuration not stated),0.277
22,COC(=O)C1=CN(C)C=C(C(=O)OC)C1c1ccc(Cl)cc1Cl,0.118
23,COc1ccc(CC(NC(C)=O)C(=O)NC2CCN(C(=O)c3ccc(OC)c(OC)c3)CC2)cc1OC (configuration not stated),-0.592
24,C=CCNC(=O)COC(=O)CNC(=O)c1cc(Cl)cc([N+](=O)[O-])c1,0.319
25,CCCN(CC(=O)Nc1ccc(C(N)=O)cc1)CC(=O)Nc1ccccc1C,2.09

row,SMILES,B-score
1,O=C(Nc1ccccc1Cl)c1ccc2nsnc2c1,-0.621
2,CN(C)S(=O)(=O)c1cccc(NC(=O)COC(=O)/C=C/c2cccs2)c1,0.12
3,COC(=O)COc1cccc2c(=O)n(CC(=O)NCc3ccccc3)ccc12,2.99 (active)
4,Cc1ccc(N(C(=O)C(F)(F)F)C(C(=O)NC2CCCCC2)c2ccncc2)cc1C (configuration not stated),-0.0116
5,COc1ccc(CC(=O)N[C@@H](CCSC)c2nc3ccccc3[nH]2)cc1,-1.58
6,Nc1ccccc1SC(C[N+](=O)[O-])c1ccccc1 (configuration not stated),-8.64 (active)
7,Nn1c(SCC(=O)Nc2nccs2)nncc1=O,1.33
8,O=C(NCc1nnc(SCC(=O)N2CCC(Cc3ccccc3)CC2)o1)c1ccco1,-0.765
9,CSc1ccccc1NC(=O)CN(C)CC(=O)Nc1ccc(Cl)cc1[N+](=O)[O-],-1.12
10,COc1ccc(CCNC(=O)CC2SC(=Nc3cc(C)cc(C)c3)NC2=O)cc1OC (configuration not stated),-0.14
11,COc1ccc(N2CCN(C(=O)COc3ccc4c(C)cc(=O)oc4c3)CC2)cc1,-0.589
12,COc1ccccc1N1CCN(C(=O)c2ccc(Cl)c(S(=O)(=O)N3CCCC3)c2)CC1,-0.388
13,CCOC(=O)c1sc(NC(=O)COc2ncnc3ccccc23)c(C(=O)OCC)c1C,0.196
14,Cc1cc(NS(=O)(=O)c2ccc(NC(=O)c3cccc(OC(F)F)c3)cc2)nc(C)n1,0.878
15,COC(=O)Cn1cc(C(=O)c2cccs2)c2ccccc21,0.201
16,CN(C)C(=O)c1cccn(Cc2cccc(C(F)(F)F)c2)c1=O,0.481
17,COc1ccc(CCNC(=O)CSc2nnc(CNC(=O)c3cccs3)o2)cc1OC,-0.208
18,C/C(=N\NC(=O)CSc1nc2ccccc2c(=O)n1-c1ccccc1C)c1cccs1,0.111
19,N#C/C(=C\C1=C(N2CCOCC2)C(=C\c2ccccc2)/CC1)C(=O)Nc1ccccc1F,-3.73 (active)
20,CCOC(=O)C1(CC2CCCCO2)CCN(Cc2nc(-c3cccs3)oc2C)CC1 (configuration not stated),-0.7
21,Cc1ccc(CNC(=O)C2CCCN(S(C)(=O)=O)C2)cc1 (configuration not stated),0.0583
22,O=c1c(-c2ccc3c(c2)OCCO3)c(C(F)(F)F)oc2cc(O)cc(O)c12,-5.2 (active)
23,CN(C)/C=C/C(=O)c1cnc2sccn2c1=O,-0.835
24,CN1CCNC(=O)C1CC(=O)N1CC=C(c2ccc(F)cc2)CC1 (configuration not stated),-0.128
25,COc1ccccc1NC(=O)C[n+]1ccccc1,-0.558

row,SMILES,B-score
1,O=C(Cc1ccccc1Cl)N1CCN(c2ccccn2)CC1,-4.7 (active)
2,CCCCc1nc(NCCN)c(C#N)c2c1CSC(C)(C)C2,-3.92 (active)
3,CN(C)S(=O)(=O)c1ccc(NC(=O)N2CCOCC2)cc1,-0.469
4,CCOc1cc(/C=C(/C#N)c2ccc(Cl)cc2)cc(Cl)c1OCC(=O)O,1.07
5,O=C(Nc1ccccc1-c1ccccc1)c1cccs1,-3.72 (active)
6,CN(/C(=N/S(=O)(=O)c1cccs1)c1ccccc1)c1ccc(O)cc1,0.111
7,O=C(CSc1nnnn1-c1ccc(O)cc1)N1N=C(c2ccc3ccccc3c2)CC1c1ccccc1 (configuration not stated),0.13
8,Cc1ccc(C(=O)N2CCCC(c3ccccc3)=N2)cc1,-0.95
9,CC(C)OCCCNc1ncnc2c1[nH]c1ccc(F)cc12,-2.49
10,O=C(c1ccncc1)N1CCN(c2ccc3ccccc3n2)CC1,-0.138
11,CCCOc1ccccc1C(=O)NCCCC(=O)O,0.945
12,CSc1cccc(NC(=S)N(Cc2ccccc2)Cc2ccccn2)c1,-1.37 (active)
13,O=C(COC(=O)c1ccccc1F)Nc1cc(S(=O)(=O)N2CCOCC2)ccc1N1CCCC1,-0.699
14,CN1CCN(c2ccc(S(=O)(=O)N3CCCCC3)cc2NC(=O)Cc2ccccc2F)CC1,-4.06 (active)
15,O=C(CN1C(=O)NC(Cc2ccccc2)(Cc2ccccc2)C1=O)NCC1CCCCC1,-4.09 (active)
16,CC1=NN(Cc2ccccc2)C(=O)/C1=C/c1ccc(N(C)C)cc1,-0.804
17,O=C1Nc2ccc(Br)cc2/C1=N/N=C/C1=C(N2CCOCC2)C(=C\c2ccccc2)/CC1,1.2
18,FC(F)(F)c1cccc(Cc2noc(CN3CCC(N4CCCCC4)CC3)n2)c1,-0.1
19,Cc1ccc(SCCC(=O)NCc2ccccn2)cc1,-0.142
20,Cc1cc(C)c2[nH]c(=O)c(C(c3nnnn3Cc3ccc4c(c3)OCO4)N3CCCC3)cc2c1 (configuration not stated),-1.8
21,CC(C)C(c1nnnn1C(C)(C)C)N1CCN(Cc2cccnc2)CC1 (configuration not stated),1.58
22,CC(C)CN(CC(C)C)CC(O)CN(c1ccccc1)S(=O)(=O)c1ccccc1[N+](=O)[O-] (configuration not stated),-2.88 (active)
